Test results taken from the supplement of paper PMC10338343.
± gives the standard deviation.

What follows are sequences tested on MILI (PIWIL2) piRISC loaded with L1MC piRNA (26 nt) (assay: pre-steady-state target cleavage rate (min^-1); guide: L1MC piRNA 5'p-UAACUAAAUACUAUGCAAGCUGUAGG; MIWI and MILI are mouse PIWI proteins and EfPiwi is from a freshwater sponge; tags in brackets are library labels; higher = faster piRNA-guided slicing of the target). Conditions: auxiliary factor: none (no GTSF1).
Outline: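 Cleave-'n-Seq: a transcribed, DNA-blocked target RNA library (0.1 nM) was mixed with 1 nM active affinity-purified piRISC carrying one synthetic guide, with or without 500 nM GTSF1 partner protein, in HEPES–potassium acetate buffer at 33 °C for 0–8 or 0–960 min. Uncleaved targets were sequenced and normalised to depth and to weakly complementary targets. Three trials were pooled, and k3 was capped at 0.0001 min^-1. The pre-steady-state cleavage rate came from a burst-and-steady-state fit.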

Sequence	pre-steady-state target cleavage rate
UCCUGGAUGUCGAACCAUACGUAUUUAGUUA	< 0.0001
UCCUGGAUGUCGAUGCAUAGUUAAUAGUUA	0.00272 ± 0.0027
UCCUGGAUCAGCUUCCAUAGUAUUAAGUUA	< 0.0001
